PubChem BioAssay (NCATS)
Records with an inconclusive call do not appear. A number with no mark means an inactive call. Calls of active or inactive are those of the source. Calls follow the shape of the dose curve; as a rule, active = well fitted curve in the direction sought with a large enough effect; inconclusive = small, poorly fitted or top-dose-only effect, or another doubt; inactive = no such curve, though single readings can be large; an effect the other way counts as inactive or inconclusive.

The molecules below were run against Aldehyde dehydrogenase, mitochondrial (Homo sapiens) (UniProt P05091) (assay: qHTS for Inhibitors of the Aldehyde Dehydrogenase Family (ALDH2) Primary screen (AID 2061308;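 also: plate controls were vehicle for no effect and reference inhibitor for full effect; nearly all actives have a fitted effect of over 55% in size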)). Conditions: ALDH2 enzyme inhibition qHTS, 1536-well; series mostly up to 56 µM; activity change, negative = inhibition: at the top concentration.

Structure (SMILES)	activity change, negative = inhibition	Potency
COC1=CC(=O)C[C@@H](C)[C@@]12Oc1c(Cl)c(OC)cc(OC)c1C2=O	10.7%	
Cc1ccc(NS(=O)(=O)c2cc3c(cc2NC(C)CO)NC(=O)CC3)cc1C (stereo not given)	19.5%	
COC(=O)c1cc(F)c(S(=O)(=O)N2CCN(S(=O)(=O)c3ccc4c(c3)OCCO4)CC2)cc1F	8.78%	
Cc1ccc(CNc2ccc(N3CCN(C(=O)OC(C)(C)C)CC3=O)cc2)cc1	-0.614%	
CC(C)(O)/C=C/C(=O)[C@](C)(O)[C@H]1[C@H](O)C[C@@]2(C)[C@@H]3CC=C4[C@@H](C[C@H](O[C@@H]5O[C@H](CO)[C@@H](O)[C@H](O)[C@H]5O)C(=O)C4(C)C)[C@]3(C)C(=O)C[C@]12C	5.13% [at 16.9 µM]	
Cc1cc2c(s1)c1cnn(Cc3c(F)ccc(F)c3Cl)c(=O)c1n2C	-3.63%	
O=C(Nc1ccc(-c2ccccc2)nc1)c1cccs1	2.65%	
Oc1ccc(-c2ccccc2F)c2cccnc12	-7.21%	
Cc1nc(N2CCOCC2)c2nc(-c3ccccc3)n(CC(C)(C)CN(C)C)c2n1	1.6%	
Cc1ccc2nc(NC3=NC4(CCCC4)C4=C(CCCC4=O)N3)oc2c1	-0.746%	
Cc1cc(NC(=O)Nc2cccc(-c3ccncc3)n2)ccc1Cl		inactive
Cc1cc(C)n2ncc(C(=O)Nc3cccc(C(F)(F)F)c3)c2n1	7.62%	
Cc1cc2c(s1)c1cnn(Cc3cccc(F)c3)c(=O)c1n2C	3.39%	
CC(C)C1CCC(C(=O)Nc2ccc(S(=O)(=O)Nc3nccs3)cc2)CC1 (stereo not given)	0.165%	
CCCCCN1CCC(C(=O)Nc2ccc([S+](=O)([O-])Nc3nccs3)cc2)CC1	19.4%	
CC(=O)N1CCc2cc(S(=O)(=O)Nc3ccc(C)c(C)c3)ccc21	-6.55%	
CNc1oc(-c2ccc(Cl)c(Cl)c2)nc1C#N	7.28%	
CNCC(=O)Nc1ccc(Cl)cc1C(=O)c1ccc[nH]1	-18%	
Cc1ccc(-c2ccc(CNc3nc(-c4ccccc4C(C)C)nc4ccccc34)cc2)cn1	-12.1%	
COc1ccc2nc(-c3ccc(F)cc3Cl)sc2c1	-16.5%	

Structure (SMILES)	activity change, negative = inhibition	Potency
COc1ccc(C(=O)Nc2ccc(-c3nc4ccccc4[nH]3)cc2)cc1C(F)(F)F	3.52%	
C=C1C[C@]23C[C@H]1CC[C@H]2C1=C[C@H]2OC(=O)[C@@](C)([C@H]1[C@@H]3C(=O)O)[C@H]2O	-3.51%	
Cc1nc(NCCO)c2nc(-c3ccccc3)n(CC3CCN(C)CC3)c2n1	-8.31%	
Cn1c2cc(Br)sc2c2cnn(Cc3c(F)cccc3F)c(=O)c21	12.1%	
CC(=O)O[C@H]1CC(C)(C)CC2[C@]13CO[C@@]21CCC2[C@@]4(C)CC[C@H](O[C@@H]5OC[C@H](O[C@@H]6O[C@H](CO)[C@@H](O)[C@H](O)[C@H]6O[C@@H]6OC[C@@H](O[C@@H]7O[C@H](CO)[C@@H](O)[C@H](O)[C@H]7O)[C@H](O)[C@H]6O)[C@H](O)[C@H]5O[C@@H]5O[C@H](CO)[C@@H](O)[C@H](O)[C@H]5O)[C@@](C)(CO)C4CC[C@@]2(C)[C@]1(C)C[C@H]3O (stereo not given in full)	0.34% [at 11.2 µM]	
Cc1ccc(-c2ccc(=O)n(CC(=O)NCCc3ccccn3)n2)cc1	5.42%	
CN(C)c1ccc2nc(NC(=S)N3CCN(c4cccc(C(F)(F)F)c4)CC3)sc2c1	-8.88%	
CNc1nc(-c2ccc3c(N)n[nH]c3c2)cc(N2CC(C(=O)NC3CCCCC3)CCC2C)n1 (stereo not given)	3.28%	
CCOC(=O)CCC(=O)Nc1ncnc2c1C(c1ccccc1)c1c(ccc3ccccc13)O2 (stereo not given)	2.76%	
Fc1ccc(-c2ccc(Nc3nc(-c4ccncc4)nc4ccccc34)cc2F)cc1	-7.62%	
CCC(C)/C=C(C)/C=C/C1=CC2=C(Cl)C(=O)C(C)(OC(C)=O)C(=O)C2(O)C(OC)O1 (stereo not given)	-17.1% [at 28 µM]	
O=C(CNC(=O)C1CCCCC1)OC(C(=O)c1ccccc1)c1ccccc1 (stereo not given)	18.2%	
CCCn1c(C)nc2c(NCc3ccccc3)nc(C)nc21	10.6%	
CCN(CC)Cc1cccc(/C=C/c2nc3ccc(F)cc3c(=O)n2-c2ccccc2Cl)n1	14.5%	
CC(C)(C)OC(=O)NCCOCCOCCOc1ccc(-c2no[n+]([O-])c2C#N)cc1	-19.9%	
Cc1ccc(S(=O)(=O)Nc2ccccc2C(=O)Nc2cccc(-c3ccccc3)c2)cc1	-4.52%	
COc1cc(O)c(C(CC(=O)N2CCC(Cc3ccccc3)CC2)c2ccc(OC)c(OC)c2)c(OC)c1 (stereo not given)	-1.77% [at 114 µM]	
O=C(NCCc1ccccc1)C1CCN(c2nc(-c3ccc(Br)cc3)cs2)CC1	-9.98%	
COc1ccccc1C1=Nn2c(nnc2-c2cccc(OC)c2OC)SC1	5.74%	
CC(C)(C)c1ccc(-c2ccc(=O)n(CC(=O)NCCc3ccccc3)n2)cc1	3.93%	

Each molecule was assayed against Retinaldehyde dehydrogenase 3 (Homo sapiens) (UniProt P47895) (assay: qHTS for Inhibitors of the Aldehyde Dehydrogenase Family (ALDH1A3) Primary screen (AID 2061315;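 also: plate controls were DMSO vehicle for no effect and reference inhibitor for full effect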)). Conditions: ALDH inhibition qHTS; series mostly up to 56 µM; activity change, negative = inhibition: at the top concentration.

Structure (SMILES)	activity change, negative = inhibition	Potency
COC1=CC(=O)C[C@@H](C)[C@@]12Oc1c(Cl)c(OC)cc(OC)c1C2=O	3.57%	
Cc1ccc(NS(=O)(=O)c2cc3c(cc2NC(C)CO)NC(=O)CC3)cc1C (stereo not given)	0.758%	
COC(=O)c1cc(F)c(S(=O)(=O)N2CCN(S(=O)(=O)c3ccc4c(c3)OCCO4)CC2)cc1F	-2.32%	
Cc1ccc(CNc2ccc(N3CCN(C(=O)OC(C)(C)C)CC3=O)cc2)cc1	3.01%	
CC(C)(O)/C=C/C(=O)[C@](C)(O)[C@H]1[C@H](O)C[C@@]2(C)[C@@H]3CC=C4[C@@H](C[C@H](O[C@@H]5O[C@H](CO)[C@@H](O)[C@H](O)[C@H]5O)C(=O)C4(C)C)[C@]3(C)C(=O)C[C@]12C	-20.4% [at 16.9 µM]	
Cc1cc2c(s1)c1cnn(Cc3c(F)ccc(F)c3Cl)c(=O)c1n2C	-1%	
O=C(Nc1ccc(-c2ccccc2)nc1)c1cccs1	4.38%	
Oc1ccc(-c2ccccc2F)c2cccnc12	-3.51%	
Cc1nc(N2CCOCC2)c2nc(-c3ccccc3)n(CC(C)(C)CN(C)C)c2n1	-3.03%	
Cc1ccc2nc(NC3=NC4(CCCC4)C4=C(CCCC4=O)N3)oc2c1	17.3%	
Cc1cc(NC(=O)Nc2cccc(-c3ccncc3)n2)ccc1Cl		inactive
Cc1cc(C)n2ncc(C(=O)Nc3cccc(C(F)(F)F)c3)c2n1	-1.12%	
Cc1cc2c(s1)c1cnn(Cc3cccc(F)c3)c(=O)c1n2C	-10.3%	
CC(C)C1CCC(C(=O)Nc2ccc(S(=O)(=O)Nc3nccs3)cc2)CC1 (stereo not given)	10.8%	
CCCCCN1CCC(C(=O)Nc2ccc([S+](=O)([O-])Nc3nccs3)cc2)CC1	18%	
CC(=O)N1CCc2cc(S(=O)(=O)Nc3ccc(C)c(C)c3)ccc21	5.13%	
CNc1oc(-c2ccc(Cl)c(Cl)c2)nc1C#N	0.272%	
CNCC(=O)Nc1ccc(Cl)cc1C(=O)c1ccc[nH]1	3.85%	
Cc1ccc(-c2ccc(CNc3nc(-c4ccccc4C(C)C)nc4ccccc34)cc2)cn1	-8.67%	
COc1ccc2nc(-c3ccc(F)cc3Cl)sc2c1	-6.17%	

Structure (SMILES)	activity change, negative = inhibition	Potency
COc1ccc(C(=O)Nc2ccc(-c3nc4ccccc4[nH]3)cc2)cc1C(F)(F)F	-1.19%	
C=C1C[C@]23C[C@H]1CC[C@H]2C1=C[C@H]2OC(=O)[C@@](C)([C@H]1[C@@H]3C(=O)O)[C@H]2O	14.5%	
Cc1nc(NCCO)c2nc(-c3ccccc3)n(CC3CCN(C)CC3)c2n1	9.27%	
Cn1c2cc(Br)sc2c2cnn(Cc3c(F)cccc3F)c(=O)c21	-2.58%	
CC(=O)O[C@H]1CC(C)(C)CC2[C@]13CO[C@@]21CCC2[C@@]4(C)CC[C@H](O[C@@H]5OC[C@H](O[C@@H]6O[C@H](CO)[C@@H](O)[C@H](O)[C@H]6O[C@@H]6OC[C@@H](O[C@@H]7O[C@H](CO)[C@@H](O)[C@H](O)[C@H]7O)[C@H](O)[C@H]6O)[C@H](O)[C@H]5O[C@@H]5O[C@H](CO)[C@@H](O)[C@H](O)[C@H]5O)[C@@](C)(CO)C4CC[C@@]2(C)[C@]1(C)C[C@H]3O (stereo not given in full)	11.1% [at 11.2 µM]	
Cc1ccc(-c2ccc(=O)n(CC(=O)NCCc3ccccn3)n2)cc1	-10.8%	
CN(C)c1ccc2nc(NC(=S)N3CCN(c4cccc(C(F)(F)F)c4)CC3)sc2c1	-6.26%	
CNc1nc(-c2ccc3c(N)n[nH]c3c2)cc(N2CC(C(=O)NC3CCCCC3)CCC2C)n1 (stereo not given)	-8.47%	
CCOC(=O)CCC(=O)Nc1ncnc2c1C(c1ccccc1)c1c(ccc3ccccc13)O2 (stereo not given)	25.6%	
Fc1ccc(-c2ccc(Nc3nc(-c4ccncc4)nc4ccccc34)cc2F)cc1	-9.05%	
CCC(C)/C=C(C)/C=C/C1=CC2=C(Cl)C(=O)C(C)(OC(C)=O)C(=O)C2(O)C(OC)O1 (stereo not given)	-7.05% [at 28 µM]	
O=C(CNC(=O)C1CCCCC1)OC(C(=O)c1ccccc1)c1ccccc1 (stereo not given)	3.36%	
CCCn1c(C)nc2c(NCc3ccccc3)nc(C)nc21	8.91%	
CCN(CC)Cc1cccc(/C=C/c2nc3ccc(F)cc3c(=O)n2-c2ccccc2Cl)n1	-6.46%	
CC(C)(C)OC(=O)NCCOCCOCCOc1ccc(-c2no[n+]([O-])c2C#N)cc1	3.14%	
Cc1ccc(S(=O)(=O)Nc2ccccc2C(=O)Nc2cccc(-c3ccccc3)c2)cc1	-9.66%	
COc1cc(O)c(C(CC(=O)N2CCC(Cc3ccccc3)CC2)c2ccc(OC)c(OC)c2)c(OC)c1 (stereo not given)	12.4% [at 114 µM]	
O=C(NCCc1ccccc1)C1CCN(c2nc(-c3ccc(Br)cc3)cs2)CC1	38.9%	
COc1ccccc1C1=Nn2c(nnc2-c2cccc(OC)c2OC)SC1	2.9%	
CC(C)(C)c1ccc(-c2ccc(=O)n(CC(=O)NCCc3ccccc3)n2)cc1	2.91%	
